“And” between values parts separate entries of the source, which are not always exact repeats. Identical values can stand only once. Out of some 5,500 compounds screened, about 2,000 (36%) were called active. Another 18% or so got no clear call; they are omitted. No stated cut-off is given here; in the data, active means normalized growth mostly below about 0.91 (no sharp cut-off); inconclusive means no clear call, values can overlap the other calls; inactive means mostly above about 0.92. The list shows a part of the results.
Test: chemical genetic growth profiling, strain panel (AID 1159580);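 further: tested at 20 µM; growth read once vehicle control cultures reached saturation at 30 °C; 1 = growth at the plate median or of vehicle wells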
Settings: S. cerevisiae deletion strains, growth OD

Measured: normalized growth

CCc1cccc2c3c([nH]c12)C(CC)(CC(=O)O)OCC3 (stereo not given)
inactive: locus YAL013W, strain DEP1, stronger effect = lower value 1.01 and 1.02 | locus YAL021C, strain ccr4, stronger effect = lower value 1.01 | locus YAL026C, strain drs2, stronger effect = lower value 0.983 | locus YAL030W, strain snc1, stronger effect = lower value 1 | locus YAL040C, strain CLN3, stronger effect = lower value 0.976 | locus YBL061C, strain skt5, stronger effect = lower value 0.979 | locus YBR009C, strain hhf1, stronger effect = lower value 1 | locus YBR021W, strain FUR4, stronger effect = lower value 1.01 | locus YBR023C, strain chs3, stronger effect = lower value 0.968 | locus YBR171W, strain sec66, stronger effect = lower value 0.959 | locus YBR229C, strain ROT2, stronger effect = lower value 1.01 | locus YBR231C, strain swc5, stronger effect = lower value 0.989 | locus YBR279W, strain paf1, stronger effect = lower value 0.987 | locus YCL011C, strain gbp2, stronger effect = lower value 1 | locus YCL016C, strain dcc1, stronger effect = lower value 1 | locus YCL029C, strain bik1, stronger effect = lower value 1.01 | locus YCL061C, strain MRC1 (second series), stronger effect = lower value 0.995 | locus YCL069W, strain vba3, stronger effect = lower value 0.976 | locus YCR088W, strain abp1, stronger effect = lower value 0.983 | locus YDL005C, strain med2, stronger effect = lower value 0.971 | locus YDL035C, strain GPR1, stronger effect = lower value 1 | locus YDL040C, strain nat1, stronger effect = lower value 0.976 | locus YDL074C, strain BRE1, stronger effect = lower value 1.02 | locus YDL101C, strain DUN1, stronger effect = lower value 1.02 | locus YDL134C, strain PPH21, stronger effect = lower value 1.01 | locus YDL185W, strain tfp1, stronger effect = lower value 1.01 | locus YDL192W, strain arf1, stronger effect = lower value 1.01 | locus YDR001C, strain nth1, stronger effect = lower value 0.966 | locus YDR069C, strain doa4, stronger effect = lower value 0.976 | locus YDR101C, strain arx1, stronger effect = lower value 1 | locus YDR137W, strain rgp1, stronger effect = lower value 0.964 | locus YDR150W, strain NUM1, stronger effect = lower value 1 and 0.999 | locus YDR159W, strain sac3, stronger effect = lower value 0.976 | locus YDR162C, strain NBP2, stronger effect = lower value 1.01 | locus YDR195W, strain ref2 0.896 | locus YDR297W, strain sur2, stronger effect = lower value 0.985 | locus YDR318W, strain mcm21, stronger effect = lower value 1.02 | locus YDR334W, strain swr1, stronger effect = lower value 0.951 | locus YDR335W, strain msn5, stronger effect = lower value 0.968 | locus YDR363W, strain ESC2, stronger effect = lower value 1.05 | locus YDR388W, stronger effect = lower value 1.01 | locus YDR392W, strain spt3, stronger effect = lower value 1.03 | locus YDR502C, strain sam2, stronger effect = lower value 0.986 | locus YEL003W, strain gim4, stronger effect = lower value 0.964 | locus YEL037C, strain rad23, stronger effect = lower value 0.968 | locus YEL061C, strain CIN8 (second series), stronger effect = lower value 0.965 | locus YEL061C, strain CIN8, stronger effect = lower value 1 | locus YER002W, strain NOP16, stronger effect = lower value 0.979 | locus YER015W, strain faa2, stronger effect = lower value 0.973 | locus YER016W, strain bim1, stronger effect = lower value 0.984 | locus YER110C, stronger effect = lower value 1 | locus YER111C, strain swi4, stronger effect = lower value 0.968 | locus YER155C, strain BEM2 (second series), stronger effect = lower value 0.979 | locus YER155C, strain BEM2, stronger effect = lower value 1.01 | locus YER167W, strain BCK2, stronger effect = lower value 1.01 | locus YFR010W, strain ubp6, stronger effect = lower value 0.984 | locus YGL078C, strain dbp3, stronger effect = lower value 0.99 | locus YGL086W, strain mad1, stronger effect = lower value 1.01 | locus YGL167C, strain pmr1, stronger effect = lower value 0.957 | locus YGL173C, strain kem1, stronger effect = lower value 0.993 | locus YGL227W, strain vid30, stronger effect = lower value 0.987 | locus YGL240W, strain doc1, stronger effect = lower value 0.982 | locus YGL248W, strain PDE1, stronger effect = lower value 1.01 | locus YGL253W, strain hxk2, stronger effect = lower value 0.98 | locus YGR078C, strain PAC10, stronger effect = lower value 1.02 | locus YGR135W, strain pre9, stronger effect = lower value 1 | locus YGR229C, strain SMI1, stronger effect = lower value 0.995 | locus YGR252W, strain gcn5, stronger effect = lower value 1 | locus YHR013C, strain ard1, stronger effect = lower value 0.985 | locus YHR027C, strain rpn1, stronger effect = lower value 0.997 | locus YHR030C, strain SLT2, stronger effect = lower value 1.01 and 0.971 | locus YHR079C, strain IRE1 (second series), stronger effect = lower value 1.01 | locus YHR079C, strain IRE1, stronger effect = lower value 0.965 | locus YHR094C, strain hxt1, stronger effect = lower value 1.01 | locus YHR129C, strain ARP1, stronger effect = lower value 1.01 | locus YHR142W, strain chs7, stronger effect = lower value 0.986 | locus YHR200W, strain rpn10, stronger effect = lower value 1 | locus YIL066C, strain RNR3, stronger effect = lower value 1.01 | locus YIL073C, strain SPO22, stronger effect = lower value 1.02 | locus YIL125W, strain kgd1, stronger effect = lower value 0.992 | locus YIR030C, strain dcg1, stronger effect = lower value 0.997 | locus YJL092W, strain hpr5, stronger effect = lower value 0.982 | locus YJL095W, strain BCK1 (second series), stronger effect = lower value 0.987 | locus YJL095W, strain BCK1, stronger effect = lower value 1.05 and 0.971 | locus YJL115W, strain asf1, stronger effect = lower value 0.98 | locus YJL129C, strain trk1, stronger effect = lower value 0.934 | locus YJL134W, strain LCB3, stronger effect = lower value 1.01 | locus YJL154C, strain vps35, stronger effect = lower value 0.981 | locus YJL164C, strain tpk1, stronger effect = lower value 1.01 | locus YJL166W, strain qcr8, stronger effect = lower value 0.984 | locus YJL168C, strain set2, stronger effect = lower value 1 | locus YJL187C, strain SWE1 (second series), stronger effect = lower value 1.03 | locus YJR043C, strain POL32, stronger effect = lower value 1.01 | locus YJR066W, strain TOR1, stronger effect = lower value 0.916 | locus YJR075W, strain HOC1, stronger effect = lower value 1.02

From PubChem BioAssay AID1159580 (chemical genetic matrix, 2015)
